# Laboratory results from PubChem BioAssay (NCATS).
# Results filed as inconclusive are left out. Entries that show only a call come without a potency. Calls of active or inactive are those of the source. Unless noted, the call rests on the fitted dose curve; in most records, active means well fitted curve in the direction sought with a large enough effect; inconclusive means small, poorly fitted or top-dose-only effect, or another doubt; inactive means no such curve, though single readings can be large; an effect the other way counts as inactive or inconclusive.
# Experiments:
# [1] = NS1 protein of Zika virus - qHTS assay to identify small molecule inhibitors in human HEK 293 cells (AID 1347053); conditions: HEK293 ZIKV MR766 infection, NS1 TR-FRET, 24 h; series mostly up to 46.1 µM; further: nearly all actives have a fitted effect of over 55% in size
# Summary of the method: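 In this cell-based screen, HEK 293 cultures received compound for one hour before Zika MR766 at MOI = 0.5. NS1 was quantified 24 hours later by TR-FRET, normalized to virus-free wells and infected wells.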
# [2] = target: T1, Tyrosine-protein phosphatase non-receptor type substrate 1 (Homo sapiens) + Leukocyte surface antigen CD47 (Homo sapiens) (UniProt P78324+Q08722); assay: CD47-SIRPalpha protein protein interaction - LANCE assay qHTS validation (AID 1347057; active means well fitted curve in the direction sought with a large enough effect in the signal ratio, with a control signal flat, not every such curve was filed as active; the % refers to the signal ratio); conditions: Recombinant CD47-His / biotin-SIRPalpha, TR-FRET ratio; series mostly up to 38.3 µM
# T1 sequence (P78324 whole entry, looked up, the tested form may be a part): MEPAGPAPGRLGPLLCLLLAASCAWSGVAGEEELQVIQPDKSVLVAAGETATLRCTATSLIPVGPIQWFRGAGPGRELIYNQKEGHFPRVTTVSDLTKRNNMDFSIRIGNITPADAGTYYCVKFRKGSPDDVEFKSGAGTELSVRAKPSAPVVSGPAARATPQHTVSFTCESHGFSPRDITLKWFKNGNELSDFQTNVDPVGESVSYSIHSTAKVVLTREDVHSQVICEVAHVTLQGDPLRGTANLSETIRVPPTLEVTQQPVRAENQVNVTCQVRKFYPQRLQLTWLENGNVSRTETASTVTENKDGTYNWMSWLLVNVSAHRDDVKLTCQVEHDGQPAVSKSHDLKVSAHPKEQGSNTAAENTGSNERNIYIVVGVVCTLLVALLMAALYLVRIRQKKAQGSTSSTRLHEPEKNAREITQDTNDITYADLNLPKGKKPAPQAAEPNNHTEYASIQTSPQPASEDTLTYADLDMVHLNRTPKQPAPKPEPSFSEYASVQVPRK
# T1 sequence (Q08722 whole entry, looked up, the tested form may be a part): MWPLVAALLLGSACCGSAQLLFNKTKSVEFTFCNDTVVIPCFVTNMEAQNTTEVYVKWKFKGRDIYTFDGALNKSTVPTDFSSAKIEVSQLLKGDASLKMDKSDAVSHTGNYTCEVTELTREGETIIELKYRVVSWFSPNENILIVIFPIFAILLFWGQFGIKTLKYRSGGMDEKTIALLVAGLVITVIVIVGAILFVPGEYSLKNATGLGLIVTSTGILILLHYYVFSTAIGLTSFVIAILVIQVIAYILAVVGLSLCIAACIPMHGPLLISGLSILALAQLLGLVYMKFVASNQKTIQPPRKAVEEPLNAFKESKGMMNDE
# Summary of the method: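 Inhibition of soluble CD47/SIRPalpha ectodomain association by titrated compounds, measured as 665/615 nm time-resolved FRET ratio after sequential 30 min room-temperature incubations.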
# [3] = target: T1, Tyrosine-protein phosphatase non-receptor type substrate 1 (Homo sapiens) + Leukocyte surface antigen CD47 (Homo sapiens); assay: CD47-SIRPalpha protein protein interaction - Alpha assay qHTS validation (AID 1347059); conditions: AlphaScreen CD47-His/biotin-SIRPalpha binding, LOPAC; series mostly up to 38.3 µM;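 further: bead proximity luminescence from CD47 binding SIRPalpha after compound preincubation with SIRPalpha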; further: potency means the concentration at half of the fitted maximal effect
# Summary of the method: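 AlphaScreen signal between CD47-His (12.5 nM) and biotin-SIRPalpha (25 nM) soluble extracellular domains, bead-captured via Ni-NTA and streptavidin. Compounds, in 7-point titrations, met SIRPalpha 30 min before CD47; PBS pH 7.4 with 0.05% IGEPAL.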
# [4] = target: Parathyroid hormone/parathyroid hormone-related peptide receptor (Homo sapiens) (UniProt Q03431); assay: qHTS for PTHR1 Agonists: Optimization Screen against the NCGC LOPAC library (AID 1347079); conditions: HEK293 GP2 PTHR1 GloSensor cAMP luminescence, 1 h; series mostly up to 57.1 µM;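 further: GloSensor cAMP luminescence in HEK-293 GP2 cells expressing human PTHR1 with IBMX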; further: potency means the concentration at half of the fitted maximal effect
# Parathyroid hormone/parathyroid hormone-related peptide receptor (Homo sapiens), sequence (Q03431 whole entry, looked up): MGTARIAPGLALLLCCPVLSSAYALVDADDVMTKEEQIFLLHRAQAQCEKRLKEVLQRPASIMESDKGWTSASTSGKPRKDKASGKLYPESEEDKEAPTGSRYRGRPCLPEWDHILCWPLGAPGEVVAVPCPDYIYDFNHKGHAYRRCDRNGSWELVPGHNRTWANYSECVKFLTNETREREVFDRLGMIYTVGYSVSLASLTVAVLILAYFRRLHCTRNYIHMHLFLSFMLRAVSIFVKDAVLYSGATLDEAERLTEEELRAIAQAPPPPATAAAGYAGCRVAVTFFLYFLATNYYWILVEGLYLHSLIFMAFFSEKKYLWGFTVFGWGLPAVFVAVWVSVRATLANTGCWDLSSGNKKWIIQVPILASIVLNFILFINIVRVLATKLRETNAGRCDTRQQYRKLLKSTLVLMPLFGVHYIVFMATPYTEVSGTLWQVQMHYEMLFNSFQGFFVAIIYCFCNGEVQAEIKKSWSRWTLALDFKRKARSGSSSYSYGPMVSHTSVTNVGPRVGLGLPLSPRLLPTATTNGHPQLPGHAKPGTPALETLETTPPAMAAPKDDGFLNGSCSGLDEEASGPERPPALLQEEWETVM
# Summary of the method: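 HEK-293 GP2 cells, PTHR1 + GloSensor cAMP; 3000 cells/well, o/n. Luciferin + IBMX 0.5mM each (stock), 1 hr 37C. Cpd titration, 1 hr 37C. Lum after 15 min RT. Ctrl M-PTH(1-15) top 10uM.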
# [5] = system: Zika virus NS2B-NS3 protease (unlinked); assay: Optimization of GU AMC qHTS for Zika virus inhibitors: Unlinked NS2B-NS3 protease assay (AID 1347151); conditions: recombinant ZIKV NS2B-NS3 protease, fluorogenic AMC substrate; series mostly up to 52.5 µM; further: nearly all actives have a fitted effect of over 80% in size; further: potency means the concentration at half of the fitted maximal effect
# Summary of the method: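 Noncovalent NS2B hydrophilic domain–NS3 protease complex (25 nM final) in 10 mM Tris-HCl pH 8.0, 0.01% Tween 20; AMC substrate, room temperature 15 min (~20% conversion); fluorescence change normalized, 4-parameter Hill fit.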
# [6] = target: N-terminal Xaa-Pro-Lys N-methyltransferase 1 (Homo sapiens) (UniProt Q9BV86); assay: qHTS Assay for Inhibitors of N-terminal methyltransferase 1 (NTMT1): LOPAC validation of the NTMT1 SAHH-coupled ThioGlo3 Assay (AID 1347143); conditions: recombinant NTMT1, SAHH-coupled ThioGlo3 fluorescence; series mostly up to 114 µM;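 further: SAH from peptide methylation measured as thiol fluorescence via SAHH coupling and ThioGlo3; nearly all actives have a fitted effect of over 70% in size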; further: potency means the concentration at half of the fitted maximal effect
# N-terminal Xaa-Pro-Lys N-methyltransferase 1 (Homo sapiens), sequence (Q9BV86 whole entry, looked up): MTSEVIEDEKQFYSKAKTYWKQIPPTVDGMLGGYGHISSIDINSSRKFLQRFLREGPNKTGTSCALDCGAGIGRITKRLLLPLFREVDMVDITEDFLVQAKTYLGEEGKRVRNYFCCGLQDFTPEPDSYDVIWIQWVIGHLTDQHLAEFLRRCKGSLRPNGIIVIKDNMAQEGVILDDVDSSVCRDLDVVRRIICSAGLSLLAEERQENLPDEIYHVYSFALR
# Summary of the method: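 NTMT1 125nM + cpds (various conc.), 1 min RT; add SAM 100uM/SAHH 10uM/ThioGlo3 15uM (addition mix). SAHH-coupled thiol detection, Ex340/Em450, t0 and 30 min RT; signal normalized to background. LOPAC 1280-cpd pilot.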
# Furin (Homo sapiens) = Furin (Homo sapiens) (UniProt P09958); assay: Furin counterscreen qHTS for Zika virus inhibitors (AID 1347149); conditions: furin enzymatic counterscreen, fluorogenic substrate; series mostly up to 57.5 µM; further: potency means the concentration at half of the fitted maximal effect; nearly all actives have a fitted effect of over 70% in size
# Furin (Homo sapiens), sequence (P09958 whole entry, looked up): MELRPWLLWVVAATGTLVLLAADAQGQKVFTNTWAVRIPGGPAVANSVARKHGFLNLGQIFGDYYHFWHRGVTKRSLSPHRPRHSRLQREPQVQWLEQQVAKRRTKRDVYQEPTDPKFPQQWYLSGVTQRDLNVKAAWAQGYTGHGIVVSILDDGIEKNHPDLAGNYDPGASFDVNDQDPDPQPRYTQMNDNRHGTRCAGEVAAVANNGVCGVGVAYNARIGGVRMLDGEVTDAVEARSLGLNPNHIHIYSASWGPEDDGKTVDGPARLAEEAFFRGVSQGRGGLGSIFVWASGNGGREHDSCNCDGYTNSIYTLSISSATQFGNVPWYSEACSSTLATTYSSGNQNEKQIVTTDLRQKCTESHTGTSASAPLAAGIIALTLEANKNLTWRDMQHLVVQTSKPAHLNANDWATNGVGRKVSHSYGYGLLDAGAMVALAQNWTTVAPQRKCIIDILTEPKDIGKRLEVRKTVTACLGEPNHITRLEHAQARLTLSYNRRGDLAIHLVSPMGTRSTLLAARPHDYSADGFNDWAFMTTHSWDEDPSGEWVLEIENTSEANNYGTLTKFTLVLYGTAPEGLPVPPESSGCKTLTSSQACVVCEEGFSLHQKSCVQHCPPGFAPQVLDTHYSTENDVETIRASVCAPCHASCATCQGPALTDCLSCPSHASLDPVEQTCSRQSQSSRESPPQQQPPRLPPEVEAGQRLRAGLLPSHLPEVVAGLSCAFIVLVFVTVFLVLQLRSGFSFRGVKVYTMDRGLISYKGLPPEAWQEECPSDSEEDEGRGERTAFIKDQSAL
# Summary of the method: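 Counterscreen measures cleavage of 2 microM BOC-RVRR-AMC, below its ~15 microM Km, by 5 nM full-length human furin at pH 7.0 after a 15-min compound preincubation. Inhibition derives from the 15-min fluorescence increase at 37C.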
# [7] = system: Zika virus NS2B-NS3 protease (linked construct); assay: Confirmatory screen NINDS AMC qHTS for Zika virus inhibitors (AID 1347152); conditions: Purified linked NS2B-NS3, AMC substrate fluorescence; series mostly up to 56.6 µM; further: potency means the concentration at half of the fitted maximal effect; nearly all actives have a fitted effect of over 70% in size
# Summary of the method: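 Linked NS2B-NS3 protease, 1 nM, in 10 mM Tris-HCl pH 8.0, 0.01% Tween 20; compounds preincubated 15 min at room temperature. Nle-KRR-AMC 10 microM (Km 18.3 µM); 15-min fluorescence change (340/450 nm) fitted to 4-parameter Hill.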
# [8] = system: Zika virus NS2B-NS3 protease (unlinked complex); assay: Confirmatory screen GU AMC qHTS for Zika virus inhibitors (AID 1347153); conditions: Recombinant NS2B-NS3 protease, AMC substrate fluorescence; series mostly up to 57.1 µM;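 further: enzyme at 25 nM with substrate at 10 µM below its Km of 18.3 µM; potency means the concentration at half of the fitted maximal effect; nearly all actives have a fitted effect of over 70% in size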
# Summary of the method: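 Noncovalent NS2B hydrophilic domain/NS3 protease complex (25 nM) in 10 mM Tris-HCl pH 8.0, 0.01% Tween 20 was preincubated 15 min at room temperature with compounds. Then 10 µM AMC substrate (Km 18.3 µM) was added; fluorescence was read over 15 min and fitted to a 4-parameter Hill equation.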
# [9] = target: T1, Tyrosine-protein phosphatase non-receptor type substrate 1 (Homo sapiens) + Leukocyte surface antigen CD47 (Homo sapiens); assay: CD47-SIRPalpha protein protein interaction - HTRF assay qHTS validation (AID 1347058; active means well fitted curve in the direction sought with a large enough effect in the signal ratio, not every such curve was filed as active; the % refers to the signal ratio); conditions: TR-FRET HTRF CD47-His / biotin-SIRPalpha binding, ratio 665/615; series mostly up to 38.3 µM
# Summary of the method: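 Soluble extracellular domains (6His-CD47, Avi-tag-biotinylated SIRPalpha) in PBS pH 7.4 with 0.05% IGEPAL CA-630. Compounds were preincubated 30 min at RT with CD47 and anti-His-Eu, then SIRPalpha and SAV-XL665 were added. TR-FRET 665/615 ratio.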
SMILES,Potency [1],Potency [2],Potency [3],Potency [4],Potency [5],Potency [6],Potency (Furin (Homo sapiens)),Potency [7],Potency [8],outcome [9]
CC(=O)NCCc1c[nH]c2ccc(O)cc12,inactive,inactive,inactive,inactive,inactive,–,–,–,–,–
c1ccc(C2CN3CCSC3=N2)cc1 (stereo not drawn),inactive,inactive,inactive,inactive,inactive,inactive,–,–,–,–
O=c1ccn([C@@H]2O[C@H](COP(=O)(O)OP(=O)(O)O)[C@@H](O)[C@H]2O)c(=O)[nH]1,inactive,inactive,inactive,inactive,inactive,inactive,–,–,–,–
CC(N)(C(=O)O)c1ccc(C(=O)O)cc1 (stereo not drawn),inactive,inactive,inactive,inactive,inactive,inactive,–,–,–,–
N[C@@H](Cc1ccc(O)c(I)c1)C(=O)O,inactive,inactive,inactive,inactive,inactive,inactive,–,–,–,–
C[C@@H](NCCc1ccc(O)cc1)[C@@H](O)c1ccc(O)cc1,inactive,inactive,inactive,2.38 µM (active),inactive,inactive,–,–,–,–
CC(C)(CO)Cc1cc(C(C)(C)C)c(O)c(C(C)(C)C)c1,inactive,inactive,inactive,–,inactive,inactive,–,–,–,–
CCN(c1nc(N)c(C(=O)N=C(N)N)nc1Cl)C(C)C,inactive,inactive,inactive,–,–,inactive,–,–,–,–
N#Cc1cc([N+](=O)[O-])c2sc(C(N)=O)[n+]([O-])c2c1,inactive,inactive,inactive,inactive,inactive,–,–,–,–,–
COC(=O)C1=C(C)NC(C)=C([N+](=O)[O-])C1c1ccccc1C(F)(F)F (stereo not drawn),inactive,inactive,inactive,–,–,inactive,–,–,–,–
CN(C)CCC(c1ccc(Br)cc1)c1ccccn1 (stereo not drawn),inactive,inactive,inactive,inactive,inactive,inactive,–,–,–,–
O=C(O)[C@H]1NCCC[C@H]1C(=O)O,inactive,inactive,inactive,–,inactive,inactive,–,–,–,–
O=C(O)C1=CCNCC1,inactive,inactive,inactive,inactive,inactive,inactive,–,–,–,–
Nc1ncnc2c1ncn2C1CCCO1 (stereo not drawn),inactive,inactive,inactive,inactive,inactive,inactive,–,–,–,–
Cc1cccc(C2CN(C)CCc3c2cc(O)c(O)c3Cl)c1 (stereo not drawn),inactive,inactive,inactive,inactive,inactive,56.2 µM (active),–,–,–,–
CC(N)=NCCCC[C@@H](N)C(=O)O,inactive,inactive,inactive,–,–,inactive,–,–,–,–

SMILES,Potency [1],Potency [2],Potency [3],Potency [4],Potency [5],Potency [6],Potency (Furin (Homo sapiens)),Potency [7],Potency [8],outcome [9]
O=C(O)Cc1ccc(O)c(O)c1,inactive,inactive,inactive,inactive,inactive,31.6 µM (active),–,–,–,–
C/C(=C\c1ccc(C(=O)O)cc1)c1ccc2c(c1)C(C)(C)CCC2(C)C,inactive,inactive,inactive,inactive,10.6 µM (active),–,21.5 µM (active),24.1 µM (active),24.1 µM (active),–
CCCCCCCCCC(=O)NC(CN1CCOCC1)[C@H](O)c1ccccc1 (stereo partly drawn),inactive,inactive,inactive,inactive,inactive,inactive,–,–,–,–
COc1cc(N)c(Cl)cc1C(=O)OCCN1CCCCC1,inactive,–,inactive,inactive,inactive,inactive,–,–,–,inactive
COC(=O)C(C)(N)Cc1ccc(O)cc1 (stereo not drawn),inactive,–,inactive,inactive,inactive,inactive,–,–,–,inactive
COc1ccc(CCn2nnnc2C2(c3ccc(C)cc3)CC2)cc1,inactive,–,inactive,inactive,inactive,inactive,–,–,–,inactive
Nn1nnc2ccccc21,inactive,–,inactive,inactive,inactive,inactive,–,–,–,inactive
CC(=O)[C@H]1CCC2C3CC=C4C[C@@H](OS(=O)(=O)O)CC[C@]4(C)C3CC[C@@]21C (stereo partly drawn),inactive,–,inactive,inactive,inactive,inactive,–,–,–,inactive
CN1CCC2(CCN3CCc4c(oc5ccccc45)C3C2)N(C)C1=O (stereo not drawn),inactive,–,inactive,inactive,–,–,–,–,–,inactive
NCC(O)c1ccc(O)c(O)c1 (stereo not drawn),inactive,–,inactive,inactive,–,–,–,–,–,inactive
NC(N)=NC(N)=Nc1cccc(Cl)c1,inactive,–,inactive,inactive,inactive,inactive,–,–,–,inactive
Nc1ncnc2c1nc(Sc1ccc(Cl)cc1)n2[C@H]1OC2COP(=O)(O)O[C@@H]2C1O (stereo partly drawn),inactive,–,inactive,inactive,inactive,inactive,–,–,–,inactive
O=C1Nc2ccc(I)cc2/C1=C/c1cc(Br)c(O)c(Br)c1,inactive,–,14.7 µM (active),inactive,5.97 µM (active),56.2 µM (active),–,–,–,inactive
O=C(O)/C=C/c1ccc(O)c(O)c1,inactive,–,inactive,inactive,–,44.7 µM (active),–,–,–,inactive
O=c1cc(-c2ccccc2F)[nH]c2cc3c(cc12)OCO3,inactive,–,inactive,inactive,26.7 µM (active),56.2 µM (active),–,–,–,inactive
